From PubChem BioAssay AID1259312 (Keith Lab, Institute of Cancer Science, University of …, 2017) come the findings set out here.

Screen size: about 4,500 compounds; about 200 (4.4%) were called active. The entries come from a sample that favours actives as a whole. Values without a mark were called inactive.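 How the source made its calls: active means cell survival measured by absorbance rises more than 2.5-fold over infected cells without compound; inactive means the rest.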

A short description of the test: survival after telomere uncapping, modulators, primary screen, cell-based (AID 1259312).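 Further: virus expresses mutant telomerase RNA that uncaps telomeres and kills cells; compound added 2 days after infection so exposure lasts 3 days.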 Conditions: HCT116 + Ad-hTR-mut, MTT, 5 d; at 10 µM, active compounds read high.
As to `COCc1c(C)cc(C)c(C=C(C#N)C#N)c1C`, the fold change was -1.04.

As for `COc1ccc(CC2NCCc3cc(OC)c(OC)cc32)cc1OC` (stereo not given), the fold change is -2.4.

With `O=[N+]([O-])c1ccc(NCCO)c2cccnc12`, the fold change is -1.59.

Consider `CC(=O)OC1CCC2(C)C3CCC4(C)C(CC[C@]4(OC(C)=O)C(C)OC(C)=O)C3CC[C@H]2C1` (stereo not given in full), for which the fold change is 3.25 (active).

On to `COc1cc2c(cc1OC)C(C)NCC2` (stereo not given), for which the fold change was 1.05.

As to `O=C(CCl)Nc1ccccn1`, the fold change is -1.43.

For `COc1cc2c(cc1OC)C13CCN4CC5=CCOC6CC(=O)N2C1C6C5CC43` (stereo not given), the fold change is 3.18 (active).

In the case of `CCCCc1ccc(C=C(C#N)C#N)s1`, the fold change is -1.17.

As to `Nc1nonc1-c1nn[nH]n1`, the fold change is -1.38.

With `CCc1cc(CC)c(C=C(C#N)C#N)c(CC)c1`, the fold change is 1.07.

For the compound `CC1CN(c2ccc([N+](=O)[O-])cc2[N+](=O)[O-])CCN1` (stereo not given), the fold change was 2.15.

For the compound `Nc1nonc1[N+](=O)[O-]`, the fold change was 1.03.

Consider `CN1CCN(c2ccc([N+](=O)[O-])cc2Cl)CC1`, for which the fold change is -1.02.

In the case of `C#CCSc1nc2ccccc2c(=O)n1-c1ccccc1`, the fold change was -2.72.

In the case of `O=[N+]([O-])c1ccc(N2CCOCC2)cc1Cl`, the fold change is 4.62 (active).

As to `N#CC(C#N)=Cc1c2ccccc2cc2ccccc12`, the fold change is 3.81 (active).

With `O=C(CCl)NCc1ccco1`, the fold change was 1.2.

For the compound `O=C1C[C@@H]2OCC=C3CN4CC[C@]56c7ccccc7N1[C@H]5[C@H]2[C@H]3C[C@H]46`, the fold change is -1.27.

Regarding `N/N=C(\N)c1nonc1N`, the fold change is 3.99 (active).

Take `CCNCCNc1ccc([N+](=O)[O-])c2cccnc12`: the fold change was -2.62.

In the case of `N#Cc1c(/N=C/c2c(O)n(Cc3ccco3)c(=O)[nH]c2=O)sc2c1CCCC2`, the fold change entry was “inactive”.

Consider `CC1CN(c2ccc([N+](=O)[O-])c(N3CCOCC3)c2)CCN1` (stereo not given), for which the fold change is -1.03.

`CC1(C)C(C(=O)Nc2cc(Br)c(Br)c(Br)c2)C1(C)C`: the fold change was -1.03.

Turning to `CN1CCN(c2ccc([N+](=O)[O-])c(N3CCN(C)CC3)c2)CC1`, the fold change is -1.49.

Regarding `CC1CN(c2ccccc2[N+](=O)[O-])CCN1` (stereo not given), the fold change was 1.8.

As to `COC(=O)C(N)CCCN=C(N)N[N+](=O)[O-]` (stereo not given), the fold change was -1.4.

`COc1cc2c(cc1O)CCNC2C` (stereo not given): the fold change is 4.6 (active).

On to `C[C@]12CC[C@H]3[C@@H](CC[C@]4(O)C[C@@H](O)CC[C@]34C=O)[C@@]1(O)CC[C@@H]2C1=CC(=O)OC1`, for which the fold change was -23.3.

As to `CN1CCN(c2ccc([N+](=O)[O-])c3cccnc23)CC1`, the fold change was -1.27.

On to `O=[N+]([O-])c1ccc(Cl)c2nonc12`, for which the fold change was -8.7.

Take `Clc1ccc2c(N3CCNCC3)ccnc2c1`: the fold change is -2.13.

Turning to `CCNc1nc(Cl)nc(NCC)n1`, the fold change is 2.5 (active).

Take `CCc1nnc(NC(=O)CCl)s1`: the fold change is 1.66.

On to `CCOC(=O)c1c(NC(=O)C2C(C)(C)C2(C)C)sc2c1CCC2`, for which the fold change is -1.33.

For the compound `O=[N+]([O-])c1ccc(N2CCNCC2)c2cccnc12`, the fold change is -1.29.

With `CC1CN(c2ccc([N+](=O)[O-])c3cccnc23)CC(C)N1` (stereo not given), the fold change was 3.89 (active).

Take `N#CC1=C(N)Oc2c(c(=O)oc3ccccc23)C1c1cccc2ccccc12` (stereo not given): the fold change is -1.29.

Turning to `COC(=O)Nc1nc2ccccc2[nH]1`, the fold change was -8.68.

Turning to `Cc1cc(C)[n+]2cc(Br)ccc2n1`, the fold change was 1.21.

With `NC1(Cc2ccc(Cl)cc2)CC1`, the fold change was -2.29.

Consider `C[C@]12CC[C@H](O)C[C@@H]1CC[C@@H]1[C@@H]2CC[C@]2(C)C(=O)CC[C@@H]12`, for which the fold change was 1.18.

Consider `CCC1CN2CCC1CC2C(O)c1ccnc2ccc(OC)cc12` (stereo not given), for which the fold change is 1.15.

On to `O=[N+]([O-])c1ccc(NCCO)c2ncccc12`, for which the fold change was 2.89 (active).

Turning to `O=c1[nH]c(=O)n(Cc2ccco2)c(O)c1C=NCc1cccs1`, the fold change result was “inactive”.

`Cc1cc(C)c(C)c(C=C(C#N)C#N)c1C`: the fold change was 1.51.
